Data published in PubChem BioAssay (Tox21).
“And” between values parts separate entries of the source, which are not always exact repeats. Identical values can stand only once. Inconclusive results are not listed. A number with no mark means an inactive call. The source made the active and inactive calls. Calls come from the whole dose curve; as a rule, active = well fitted inhibition curve with a large enough effect in the repeat runs; inconclusive = weak or mixed curves; inactive = no such curve, though single readings can be large or run the other way.

Target: Androgen receptor (Homo sapiens) (UniProt P10275)
Experiment: qHTS assay to identify small molecule antagonists of the androgen receptor (AR) signaling pathway using the MDA cell line in the presence of 0.5 nM R1881 (AID 1259243); note: nearly all actives have a fitted effect of over 50% in size
Conditions: MDA-kb2 MMTV-luciferase, R1881 0.5 nM, 16 h; series mostly up to 92.4 µM; activity, negative = inhibition: at the top concentration
Excerpt: U.S. Tox21 Program National Center for Advancing Translational Sciences [NCATS] NIH Chemical Genomics Center [NCGC] U.S. Environmental Protection Agency [EPA] National Institutes of Environmental Health Sciences [NIEHS] National Toxicology Program [NTP] U.S. Food and Drug Administration [FDA] Tox21 Assay Overview: Androgen receptor (AR) is an important member of the nuclear receptor family. Its signaling plays a critical role in AR-dependent prostate cancer and other androgen related diseases. Considerable attention has been given in the past decades to develop methods to study and screen for the environmental chemicals that have the potential to interfere with metabolic homeostasis, reproduction, developmental and behavioral functions. Therefore AR binding assay for screening androgen antagonists can be used to identify potential endocrine disruptors. MDA-kb2 cells (from ATCC, deposited by Wilson et al.) were used to screen for AR inhibitors against Tox21 compound libraries. These cells are human breast carcinoma cells that were stably transfected with a luciferase reporter gene under control of the MMTV promoter that contains response elements for both androgen receptor (AR) and glucocorticoid receptor (GR). The current screening for identification of AR inhibitors against Tox21 libraries used lower concentration (0.5 nM) of R1881 as a stimulator.
Tox21 Assay Protocol Summary: MDA-kb2 cells (cells cultured without CO2) were dispensed at 3,000 cells/well in 4 uL of culture medium into white wall/solid-bottom 1536-well plates (Corning Life Sciences, Corning, NY) using a Multidrop Combi (ThermoFisher Scientific, Waltham, MA) dispenser. After the assay plates were incubated at a 37C and 0% CO2 for 5 hr, 23 nL of compounds dissolved in DMSO, positive controls or DMSO only was transferred to the assay plate by a Pintool station (Kalypsys, San Diego, CA). The transfer of compounds was followed by the addition of 1 uL of 0.5 nM (final concentration) agonist (R1881)/culture medium using a Flying Reagent Dispenser (FRD, Aurora Discovery, San Diego, CA). The plates were incubated at 37C and 0% CO2 for 16 hr. For luciferase reporter gene assay, 4 uL of ONE-Glo reagent (Promega Corporation, Madison, WI) was added to each well using the FRD and after 30 min incubation at room temperature luminescence intensity was measured using ViewLux plate reader (PerkinElmer, Shelton, CT).
% is set by controls: 0 for no effect and ±100 for the full control effect; potency is the fitted concentration of half-maximal effect.

Androgen receptor (Homo sapiens), sequence (P10275 whole entry, looked up): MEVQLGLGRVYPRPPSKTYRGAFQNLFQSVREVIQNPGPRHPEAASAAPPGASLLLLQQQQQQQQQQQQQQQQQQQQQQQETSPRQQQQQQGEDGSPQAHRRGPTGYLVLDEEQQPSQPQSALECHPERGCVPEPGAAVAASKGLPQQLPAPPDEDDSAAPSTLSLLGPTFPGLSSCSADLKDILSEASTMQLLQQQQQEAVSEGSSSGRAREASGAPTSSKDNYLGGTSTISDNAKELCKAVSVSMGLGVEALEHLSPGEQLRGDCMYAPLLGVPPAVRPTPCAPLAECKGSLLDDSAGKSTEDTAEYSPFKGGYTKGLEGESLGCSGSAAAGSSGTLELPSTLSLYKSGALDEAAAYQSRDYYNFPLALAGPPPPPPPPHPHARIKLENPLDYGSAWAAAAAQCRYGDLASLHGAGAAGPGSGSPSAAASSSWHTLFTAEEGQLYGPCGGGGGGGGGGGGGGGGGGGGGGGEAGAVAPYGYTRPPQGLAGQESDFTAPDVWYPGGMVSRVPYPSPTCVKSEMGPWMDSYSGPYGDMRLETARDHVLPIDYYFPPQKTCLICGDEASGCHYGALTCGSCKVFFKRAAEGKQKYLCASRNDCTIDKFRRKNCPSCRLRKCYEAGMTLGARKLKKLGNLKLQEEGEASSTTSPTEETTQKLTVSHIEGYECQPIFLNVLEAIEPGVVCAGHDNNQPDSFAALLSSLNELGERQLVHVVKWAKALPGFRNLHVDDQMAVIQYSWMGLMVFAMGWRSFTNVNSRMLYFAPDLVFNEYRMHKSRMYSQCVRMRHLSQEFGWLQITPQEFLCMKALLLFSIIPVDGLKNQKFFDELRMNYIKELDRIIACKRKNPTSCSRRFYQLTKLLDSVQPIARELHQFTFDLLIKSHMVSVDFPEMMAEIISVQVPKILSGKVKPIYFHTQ

Row | Compound | activity, negative = inhibition | Potency
1 | CCC1(C2=NCCN2)Cc2ccccc2O1 (stereo not given) | -0.655% [at 42.5 µM] | –
2 | CC(CC(C(N)=O)(c1ccccc1)c1ccccc1)N(C)C (stereo not given) | 10.7% [at 42.5 µM] | –
3 | Nc1c(Br)cc(Br)c2c1C(=O)c1ccccc1C2=O | -15.1% [at 19 µM] | –
4 | CCOP(=S)(S)OCC | 4.69% | –
5 | O=C(N[C@H]1CN2CCC1CC2)c1ccc2c(c1)OCCO2 | 4.66% | –
6 | CN(C)N | 0% | –
7 | COc1cc(CC#N)cc(OC)c1OC | -17.8% [at 42.5 µM] | –
8 | CC(=O)NNc1ccccc1 | -14.6% | –
9 | CC(Cl)C(=O)O (stereo not given) | 5.67% | –
10 | CN(C1CCCCC1)C1CCCCC1 | 4.21% | –
11 | O=C(O)COc1cc(Cl)c(Cl)cc1Cl | – | inactive
12 | C[CH2][Hg][S]c1ccccc1C(=O)O | – | 7.7 µM (active) and 7.5 µM (active)
13 | COc1ccc2c(c1OC)C(=O)O[C@H]2[C@@H]1c2cc3c(cc2CCN1C)OCO3 | 8% [at 42.5 µM] | –
14 | O=P(OCC(Br)CBr)(OCC(Br)CBr)OCC(Br)CBr (stereo not given) | – | 31 µM (active) and 51.7 µM (active)
15 | NP(N)(=O)NC(=O)c1ccc(F)cc1 | 0.129% [at 42.5 µM] | –
16 | O=C(O)CCCOc1ccc(Cl)cc1Cl | – | inactive
17 | CC1(C)[C@H](C(=O)O[C@H](C#N)c2cccc(Oc3ccccc3)c2)[C@@H]1C=C(Br)Br | -20.4% | –
18 | CN1C(=O)CN=C(c2ccccc2)c2cc([N+](=O)[O-])ccc21 | 3.96% [at 42.5 µM] | –
19 | Nc1ccccc1C(=O)OCC(O)CO (stereo not given) | -1.38% [at 42.5 µM] | –
20 | CCC(=O)O[C@@H]1C=C2CCC3C(CCC4(C)C3CC[C@@H]4OC(=O)CC)C2CC1 (stereo not given in full) | 42.9% [at 42.5 µM] | –

Row | Compound | activity, negative = inhibition | Potency
21 | CCC1(CCC(C)C)C(=O)NC(=O)NC1=O | 3.36% | –
22 | CC(C)(C)N(NC(=O)c1ccc(Cl)cc1)C(=O)c1ccccc1 | -18.8% | –
23 | O=C(O)c1ccc(=O)[nH]c1 | -0.161% [at 42.5 µM] | –
24 | ClCc1ccccc1Cl | 0.38% | –
25 | CCCCCBr | -1.99% | –
26 | Cc1cnc(C2=NC(C)(C(C)C)C(=O)N2)c(C(=O)O)c1 (stereo not given) | 13.6% | –
27 | Clc1ccc2ccccc2c1 | 29.1% | –
28 | CC(C)(C)NCC(O)c1cc(Cl)c(N)c(C(F)(F)F)c1 (stereo not given) | 12.6% [at 42.5 µM] | –
29 | C[C@]12C=CC3=C4CCC(=O)C=C4CC[C@H]3[C@@H]1CC[C@@H]2O | – | inactive
30 | C[N+](C)(C)CC1CO1 (stereo not given) | 5.88% | –
31 | O=C(NCNC(=O)NC1C(=O)NC(=O)N1CO)NC1C(=O)NC(=O)N1CO (stereo not given) | 38.7% | –
32 | N#CC(C#N)=Cc1ccc(O)c(O)c1 | -9.16% [at 42.5 µM] | –
33 | O=CC=O | 6.17% | –
34 | COCc1cnc(C2=NC(C)(C(C)C)C(=O)N2)c(C(=O)O)c1 (stereo not given) | -2.21% | –
35 | COP(=O)(OC)OC(Br)C(Cl)(Cl)Br (stereo not given) | – | 61.2 µM (active) and 61.1 µM (active)
36 | FC(F)OC(F)(F)C(F)Cl (stereo not given) | 7.15% | –
37 | O=C(Cl)OCCOCCOC(=O)Cl | 5.36% | –
38 | C#CC(O)(C=CCl)CC (stereo not given) | 1.9% [at 42.5 µM] | –
39 | CN1CC[C@]23c4c5ccc(O)c4O[C@H]2[C@@H](O)C=C[C@H]3[C@H]1C5 | 13.8% | –
40 | C=C(Cl)Cl | 0.937% | –
